Source: PubChem BioAssay
IL-1B inflam inh: inflammasome signaling inhibition, IL-1 beta readout. THP-1 LPS/ATP IL-1B secretion, AlphaLISA, 16 h; active compounds read low. activity change, % at 57.5 µM. actives 4.7% (n = 360,000); in the data active = activity change below about -50%; inconclusive = mostly about -30% to -49%; also: % is scaled to controls: 0 for no effect and ±100 for the full control effect
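THP-1 cells pretreated 1 hr with compounds (up to 57.5 uM final), then stimulated with LPS (250 ng/mL final) plus ATP (1.25 mM final); secreted IL-1B measured by AlphaLISA after 16 hr, decreased signal indicating inhibition.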
HepG2 viability: kills HepG2 cells in TGF-b inhibitor counter-screen. HepG2 CAGA-GFP viability, ATP luminescence, 18 h. Potency, µM (top dose mostly 46.1 µM), for the others: at the highest dose activity change, negative = cytotoxicity, usual class: cytotoxic. actives 0.76% (n = 410,000). AID 588856; also: potency is read from the fitted curve at half-maximal effect
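HepG2 CAGA-GFP cells (1000/well, DMEM with 1% FBS) received compound, then TGF-beta at 500 pg/mL final, and were incubated 18 hours at 37 degrees C. Viability was read by CellTiter-Glo luminescence. Media-only wells were set as complete cell-killing and DMSO as no toxicity.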
TDP1 block: TDP1 (human) enzyme inhibition; Q9NUW8; Potency, µM (top dose mostly 130 µM), for inactives: top-dose activity change, negative = inhibition, hits mostly inhibitors; recombinant TDP1, AlphaScreen DNA substrate cleavage; actives 0.28% (n = 350,000); also: potency is read from the fitted curve at half-maximal effect; % is scaled to controls: 0 for no effect and ±100 for the full control effect; nearly all actives have a fitted effect of over 40% in size
Target sequence (Q9NUW8 whole entry, looked up): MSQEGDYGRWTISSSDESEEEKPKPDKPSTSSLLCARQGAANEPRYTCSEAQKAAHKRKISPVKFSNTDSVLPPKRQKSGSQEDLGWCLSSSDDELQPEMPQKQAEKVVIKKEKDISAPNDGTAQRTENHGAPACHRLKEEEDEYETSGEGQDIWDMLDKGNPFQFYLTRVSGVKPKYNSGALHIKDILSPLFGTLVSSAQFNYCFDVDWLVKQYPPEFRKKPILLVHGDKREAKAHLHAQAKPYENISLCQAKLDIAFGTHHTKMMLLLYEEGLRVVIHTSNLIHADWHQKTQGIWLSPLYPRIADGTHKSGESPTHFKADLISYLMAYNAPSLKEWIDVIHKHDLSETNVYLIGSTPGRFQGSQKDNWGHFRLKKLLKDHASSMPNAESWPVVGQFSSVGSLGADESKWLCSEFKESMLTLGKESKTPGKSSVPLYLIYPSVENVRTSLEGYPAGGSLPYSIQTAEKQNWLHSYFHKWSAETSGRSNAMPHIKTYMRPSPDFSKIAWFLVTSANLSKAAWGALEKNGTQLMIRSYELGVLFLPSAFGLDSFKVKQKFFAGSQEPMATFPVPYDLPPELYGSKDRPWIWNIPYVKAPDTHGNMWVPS
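Here, a 5' biotin and 3' phosphotyrosine-FITC DNA oligonucleotide reports Tdp1 activity: intact substrate bridges AlphaScreen beads, while cleavage leaves a 3' phosphate and drops signal. All incubations at room temperature.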
TDP1 cell CPT: growth inhibition of DT40 Tdp1-/-;hTDP1 cells with camptothecin (screen for TDP1 inhibitors) | chicken DT40 Tdp1-/-;hTDP1 cells + 20 nM CPT, ATP luminescence, 48 h | Potency, µM (highest dose often 46.2 µM), for inactives: at the highest dose activity change, negative = growth inhibition, actives largely listed as inhibitors | AID 686979 | actives 12% (n = 420,000); also: potency is read from the fitted curve at half-maximal effect; % is scaled to controls: 0 for no effect and ±100 for the full control effect; nearly all actives have a fitted effect of over 55% in size
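Chicken DT40 Tdp1-/- cells stably complemented with human TDP1 were seeded at 400 cells/well in medium containing 20 nM camptothecin, exposed to pin-transferred compounds, and grown at 37 °C for at least 48 hr. Viability was read as ATP luminescence.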
DT40 TDP1 no CPT: qHTS for Inhibitors of human tyrosyl-DNA phosphodiesterase 1 (TDP1): qHTS in cells in absence of CPT; DT40 Tdp1-/- hTDP1 cells, no CPT, ATP luminescence, 48 h; AID 686978, 2013; actives 15% (n = 420,000); Potency, µM (top dose mostly 46.2 µM), inactives show top-dose activity change, negative = growth inhibition, hits mostly inhibitors; also: potency is read from the fitted curve at half-maximal effect; % is scaled to controls: 0 for no effect and ±100 for the full control effect; nearly all actives have a fitted effect of over 55% in size
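Stably hTDP1-transfected Tdp1-null chicken DT40 cells were treated with library compounds minus camptothecin and grown for at least 48 hr at 37 °C, after which cellular ATP was quantified by luminescence.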
TGFb SMAD3 inh: blocks TGF-b signaling. Potency, µM (highest dose often 46.1 µM), for the others: top-dose activity, negative = inhibition, usual class: inhibitors. actives 1.2% (n = 410,000). AID 588855. HepG2 CAGA-GFP TGF-b/SMAD3 reporter, GFP fluorescence, 18 h; TGF-beta stimulated, 500 pg/mL final; also: potency is read from the fitted curve at half-maximal effect; % is scaled to controls: 0 for no effect and ±100 for the full control effect; nearly all actives have a fitted effect of over 65% in size
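TGF-beta reporter screen: HEPG2 CAGA-GFP, 1% FBS, 500 pg/mL TGF-beta final, 18 h; per-cell GFP summed per well; curves fitted and categorized by class.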
* hit, by the source's call; ? = inconclusive; · = not tested or not shown; [ ] = another dose, or the depositor's remark. Only some compounds are listed: those with a hit (about 19% of all), similar ones and a draw of the others. Unless noted, calls follow the shape of the dose curve; as a rule, active = well fitted curve in the direction sought with a large enough effect; inconclusive = small, poorly fitted or top-dose-only effect, or another doubt; inactive = no such curve, though single readings can be large; an effect the other way counts as inactive or inconclusive.

SMILES | IL-1B inflam inh | HepG2 viability | TDP1 block | TDP1 cell CPT | DT40 TDP1 no CPT | TGFb SMAD3 inh
O=C(COC(=O)CCC(=O)c1cccs1)Nc1ccc(F)c(F)c1F | -3 | -5% | 1% | -2% | -15% | 7%
[2H]C(CCOS(N)(=O)=O)c1ccc(C(C)(C)C)cc1 (centres undefined) | 18 | -15% | · | 21µM* | 21µM* | ?
CC(=O)Nc1ccc(S(=O)(=O)NCc2ccc3c(c2)CCN3C(C)=O)cc1 | · | -3% | 5% | -6% | -21% | -11%
Cn1cc(S(=O)(=O)N2CCc3ccccc32)cc1C(=O)Nc1ccc(C(F)(F)F)cc1 | · | -35% | 1% | ? | ? | ?
Cc1ccc(C)n1-c1cccc(S(=O)(=O)N2CCOCC2)c1 | ? | -4% | 5% | -1% | ? | -4%
Cc1cc(C(=O)C(=O)Nc2nncs2)c(C)n1-c1ccc(Cl)cc1 | · | -12% | 14% | -30% | -28% | -30%
COC(=O)c1cc(S(=O)(=O)N2CCN(C(=O)c3ccco3)CC2)cn1C | 13 | -4% | 1% | -12% | -26% | 0%
Cc1cccc(N=Nc2c(C)[nH]n(C(N)=S)c2=O)c1C | · | · | 7% | · | · | ·
Cc1ccc(Cn2nnc(C(=O)Nc3cccc(C)c3C)c2N)cc1 | -6 | 0% | 6% | ? | 21µM* | -7%
CC(C)OC(=O)c1c2c(n3ccccc13)C(=O)c1ccccc1C2=O | 0 | -59% | -2% | 15µM* | 13µM* | ?
O=C1COc2ccc(C(=O)CCl)cc2N1 | -90* | -55% | 0% | 5.8µM* | 1.6µM* | ?
Cc1cc(-n2nc3ccc(Cl)cc3n2)c(O)c(C(C)(C)C)c1 | · | · | 3% | 0% | 4% | ·
COc1cc(-c2cccc([C@H]3[C@@H]4C=CC[C@@H](C)[C@@H]4C(=O)N3Cc3ccccc3)c2)cc(OC)c1OC | ? | -26% | 1%[56.1 µM] | 8.2µM* | 7.3µM* | ?
O=C(NCCCN1CCOCC1)c1cc(-c2cccc(Br)c2)nc2ccccc12 | -64* | -4% | 4% | ? | ? | 0%
CC1CCC/C(=N\NC(=S)Nc2ccccc2)C1 (centres undefined) | -26 | -24% | 10% | 8.2µM* | 10µM* | 0%
CC(=O)N1CCC(O)(c2cccc(C(F)(F)F)c2)CC1 | 0 | -3% | 6% | -14% | -6% | -4%
COc1ccc(Cc2c(C)nn(-c3nc(C)c(C(=O)Nc4ccc(C)cc4C)s3)c2C)cc1 | · | 5% | 1% | -4% | -10% | -9%
CCN1CCN(c2cc(C(C)(C)C)nc3c(-c4ccccc4)c(C)nn23)CC1 | ? | -10% | 0% | ? | 18µM* | 0%
CCOC(=O)C1CCCN(S(=O)(=O)c2cc(C(=O)OC)n(C)c2)C1 (centres undefined) | 20 | -4% | · | 16µM* | 16µM* | ?
COc1ccc(NC(=O)CSc2nnc(C3CCCCC3)n2N)cc1OC | 2 | 0% | 2% | -4% | -9% | 13%
Cc1cccc(C)c1NC(=O)Cn1c(=O)n(Cc2ccccc2)c(=O)c2c(C)c(C(=O)N(C)C)sc21 | · | -31% | 0% | 16µM* | ? | -5%
C=C1CCN(C(CC(C)C)C(=O)Nc2nc3ccc(Cl)cc3s2)S(=O)(=O)c2ccccc21 (centres undefined) | · | -3% | 7% | · | · | ?
COc1ccc(OCCNc2cc(N3CCCCC3)ccc2[N+](=O)[O-])cc1 | ? | -22% | 0% | 18µM* | 23µM* | 6%
CCN1C(=O)[C@H]2[C@H]3[C@H](O)[C@H](O)C/C(=N/OCc4ccccc4)[C@@H]3CC[C@@H]2C1=O | · | · | -2%[21 µM] | · | · | ·
